# Screening data (PubChem)
# SARS PLP yeast – qHTS of Yeast-based Assay for SARS-CoV PLP. S. cerevisiae expressing SARS-CoV PLpro, growth rescue. Potency, µM (series often up to 32.9 µM), for the others: at the highest dose activity, positive = growth rescue, most hits filed as activators. 330,000 tested, 0.19% active. AID 485353, 2010; calls by dose curve; note: 0% is about no effect; nearly all actives have a fitted effect of over 55% in size
# Sm TGR inh – qHTS Assay for the Inhibitors of Schistosoma Mansoni Peroxiredoxins; Potency, µM (top dose mostly 114 µM), for inactives: at the top dose activity change, negative = inhibition, most hits filed as inhibitors; purified TGR, DTNB reduction, TNB absorbance 405 nm; AID 485364, 2010; Schistosoma mansoni thioredoxin glutathione reductase (TGR), Q962Y6; 360,000 tested, 3% active; active = well fitted inhibition curve with a large enough effect; inconclusive = small, poorly fitted or top-dose-only effect; inactive = no such curve, though single readings can be large or run the other way; note: % is set by controls: 0 for no effect and ±100 for the full control effect; nearly all actives have a fitted effect of over 60% in size
#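 Kinetic colorimetric format: TGR-catalysed, NADPH-driven DTNB reduction monitored via TNB absorbance. Enzyme dispensed at 20 nM; compound exposure 15 min at room temperature before reaction start.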
# * hit, by the source's call; ? = inconclusive; / = not tested or not shown; [ ] = another dose, or the depositor's remark. A selection: hits, their analogues and other compounds. The true share with any hit is near 3%. Potency is the fitted concentration of half-maximal effect.
SMILES,SARS PLP yeast,Sm TGR inh
Cc1ccc(NC(=O)CCn2c(=O)c3cccn3c3ccccc32)cc1Cl,/,9%
CC1CCN(C(=O)CSc2nc(-c3ccc(C(C)C)cc3)no2)CC1,/,12%
COc1cc(NC(=O)c2ccco2)c(C(=O)O)cc1OC,-10%,40µM*
COCCNC(=O)CN1C(=O)COc2ccc(S(=O)(=O)N3CCCC3)cc21,/,-11%
CCCN1CCN(c2nnc(-n3cccc3C(=O)Nc3cc(Cl)ccc3C)s2)CC1,/,-7%
COc1ccc(NC(=S)Nc2ccc(C)c(S(=O)(=O)N3CCCCC3)c2)cc1,6%,0%
Cc1cc(F)ccc1NC(=O)C(C(C)C)N1Cc2ccccc2C1=O (stereo not drawn),/,-13%
O=C(CNC(=O)c1ccccc1F)OCc1cc(=O)n2ccsc2n1,/,3%
COc1ccc2c3c(cccc13)C(=O)N(O)C2=O,-60%,6%
COc1cc(OC)cc(C(=O)N[C@H](C(=O)OCC(=O)Nc2ccc(OC)c(OC)c2)C(C)C)c1,-2%,7%
CCOC(=O)C(=O)Nc1c(C(=O)Nc2cccc(F)c2)oc2ccccc12,/,2%
CCOC(=O)C(=CNNc1ccccc1)C(=O)OCC,-2%,2.2µM*
Fc1ccc(Nc2nc(-c3cccc(Cl)c3)c3c(n2)-c2ccccc2OC3)cc1,/,6%
CCn1cc(Br)c(C(=O)N2CCN(c3ccccc3)CC2)n1,/,-9%
COc1ccc(NC(=O)c2c(NCc3cccs3)sc3c2CCCC3)cc1,/,32µM*
CCOC(=O)C1=CC[C@@H](c2cccc(C)c2)N(S(=O)(=O)c2ccc(C)cc2)[C@H]1C(=O)OCC,1%,4%
COc1cc(OC)cc(C(=O)Nc2cc(NC(=O)c3ccco3)ccc2OC)c1,0%,-13%
CCOC(=O)c1c(S(=O)(=O)NCCCc2ccco2)c(C)n(C)c1C,-4%,28µM*
COc1ccc(NC(=S)NC(=O)c2ccccc2)cn1,-2%,35µM*
CCN(C(=O)CCS(=O)(=O)c1cc2[nH]c(=O)c(=O)[nH]c2cc1C)c1ccccc1,/,-1%
CCOc1ccccc1CNC(=O)CCCN1C(=O)COc2ccc(C)cc21,/,-5%
Clc1cccc(N2CCN(c3nc4ccccc4c4nc(-c5ccccc5)nn34)CC2)c1,/,1%
O=C(O)c1cccc(Cn2c(Cl)c(/C=N/NC(=O)c3ccco3)sc2=O)c1,?,45µM*
NC(=O)COc1ccc(-c2noc(COc3ccc(Cl)cc3)n2)cc1,/,-4%
COc1ccc(-c2cc(=NCCCCCC(=O)O)c3cc(C)ccc3o2)cc1,6%,21%
SMILES,SARS PLP yeast,Sm TGR inh
COc1ccc(CCNC(=O)Cn2nnc(-c3ccc(C(F)(F)F)cc3)n2)cc1OC,/,-4%
Nc1nc2c(s1)COc1ccccc1-2,-7%,0%
COc1ccc(OC)c(-n2c(C)cc(C=O)c2C)c1,0%,-2%
CC1(C)CC(CCNC(=O)CCl)(c2ccccc2)CCO1 (stereo not drawn),0%,45µM*
O=C(CC1C(=O)N(c2ccc(F)cc2)C(=O)N1Cc1ccc2c(c1)OCO2)Nc1ccc(F)cc1 (stereo not drawn),/,-2%
O=C1N(Cc2cccc(C(F)(F)F)c2)c2ccccc2S(=O)(=O)N1c1cccc(Cl)c1,/,6%
COc1ccc(C)cc1NS(=O)(=O)c1c(C(=O)N2CCCCCC2)c(C)n(C)c1C,/,5.6µM*
Cc1c2cnn(CC(=O)NCCc3ccccc3)c(=O)c2c(C)n1Cc1ccccc1Cl,/,-3%
Cc1ccccc1NC(=O)CCl,2%,22µM*
CC(C)CNC(=O)C(=O)Nc1c2c(nn1-c1ccccc1)CS(=O)(=O)C2,/,-2%
Cc1cc(C)cc(N2C(=O)CC(Sc3ccccc3C(=O)O)C2=O)c1 (stereo not drawn),-8%,1.3µM*
CCOC(=O)C1=CC[C@@H](c2ccco2)N(S(=O)(=O)c2ccc(C)cc2)[C@H]1C(=O)OCC,-1%,32µM*
CCOc1ccc(S(=O)(=O)NCC(c2ccco2)S(=O)(=O)c2ccc(F)cc2)cc1 (stereo not drawn),/,0.32µM*
Cc1nc2ccccc2c(=O)n1Cc1ccco1,0%,0%
Cc1ccc(NC2=C(NCCO)C(=O)c3ccccc3C2=O)cc1,-3%,-19%
CCOC(=O)C1CCN(C(c2cccc(F)c2)c2sc3nc(C)nn3c2O)CC1 (stereo not drawn),12%,-7%
Cc1cccc(-n2c(SCC(=O)c3ccccc3)nnc2-c2ccc(Br)cc2)c1,/,7%
CCOC(=O)Cn1c(=O)n(CC2CCCO2)c2nc(-c3ccccc3)nc(C(N)=O)c21 (stereo not drawn),/,-10%
CCN1/C(=C\C=C2\C(=O)N(c3ccccc3)C(=S)N2C)Sc2ccccc21,2%,-3%
CC(=O)N(C)c1ccc(N=Cc2c(O)ccc3ccccc23)cc1,-2%,?
COCC(C)NC(=O)c1ccc2c(c1)S(=O)(=O)c1ccccc1C2=O (stereo not drawn),6%,-3%
COc1ccc(CCC(=O)Nc2cc(Cl)ccc2N2CCN(C)CC2)cc1,-7%,-2%
CCN(CC)S(=O)(=O)c1ccc(C)c(N=C=S)c1,-1%,40µM*
Cn1c(SCC(=O)N2CCCC2)nc2cccnc21,1%,40µM*
Cc1nc(CCNC(=O)CC2C(=O)NCCN2Cc2ccc(F)cc2)sc1C (stereo not drawn),0%,20µM*
SMILES,SARS PLP yeast,Sm TGR inh
COc1ccc(-c2nn(-c3ccc(F)cc3F)c3c2cnc2ccc(F)cc23)cc1,/,5%
Cc1nn(Cc2ccc(Cl)cc2Cl)c(C)c1NC(=O)CCl,17%,40µM*
C/C(=N\NC(=O)CCCNc1ccccc1)c1ccncc1,1%,12%
Cc1ccc(NC(=O)CSc2c3c(nc4ccccc24)CCCC3)cc1F,/,2%
CC(C)(C)OC(=O)N1CCC(c2c(C(=O)NCCN3CCCC3)cnn2-c2ccc(Cl)cc2)CC1,/,2%
COc1ccc(Cl)cc1NC(=O)c1ccc2c(c1)CCCN2S(C)(=O)=O,/,9%
Oc1c(C(c2ccccn2)N2CCC(Cc3ccccc3)CC2)cc(Cl)c2cccnc12 (stereo not drawn),-18%,3.5µM*
O=C(CSc1ccc2nnc(-c3ccccn3)n2n1)NCc1ccco1,10%,40µM*
CN1CCc2c(sc3c2C(=O)NC(c2ccccn2)N3)C1 (stereo not drawn),-2%,40µM*
CC(=O)N1CCc2cc(Br)cc(S(=O)(=O)CCC(=O)Nc3ccc(C)cc3Cl)c21,/,-31%
CCC(CC)C(=O)Nc1ccc(C(=O)OCc2cc(=O)n3nc(C4CC4)sc3n2)cc1,/,-8%
CCC1(C)Cc2nc3[nH]c(=S)n(-c4ccc(C)cc4)c(=O)c3cc2CO1 (stereo not drawn),10%,6.3µM*
COc1cccc2cc(C(=O)C3=C(O)C(=O)N(CCN4CCOCC4)C3c3ccc(C)o3)oc12 (stereo not drawn),-12%,28µM*
COc1ccc(OCc2nnc(SCC(=O)NCc3ccco3)o2)cc1,2%,1%
CC(=O)c1cc(-c2ccccc2)n(CC(=O)NCc2ccccc2C)c1C,/,1%
COc1cc(OC)cc(C(=O)Nc2ccc(NC(=O)c3ccco3)c(C)c2)c1,-43%,40µM*
Cn1ccc2cc(S(=O)(=O)N3CCCC(C(=O)NCc4ccc(F)cc4)C3)ccc21 (stereo not drawn),/,0%
